Several values for one entry are separate records, joined by “and”; a condition that tells them apart may be missing. Identical values can stand only once. About 100 (5%) of roughly 2,000 compounds were called active. No stated cut-off is given here; in the data, active means z-score above about 2; inactive means the rest. The full list was thinned out, with actives kept by preference. More than one record can exist for a structure, and the calls need not agree. Positions of bridges follow the written chain, without caps; N, C: chain ends. Non-standard residues stand in square brackets, D forms with d. Residues, ends and D or L forms follow the SMILES beside them. hArg = N=C(N)NCCCC[CH](N)C(=O)O; Mpa = O=C(O)CCS
Test: supercomplex reporter luminescence per Hoechst cell count – Hoechst nuclei count (AID 1645838);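 further: control cybrid cells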;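 on z-score: higher means more mitochondrial supercomplex formation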
Conditions: Cells, luminescence/Hoechst cell count ratio; for z-score: stronger effect = higher value; for cell count: measured here: cell number, Hoechst nuclei count
[1] = library stock concentration (final well concentration not given) 80 uM
[2] = library stock concentration (final well concentration not given) 400 uM
[3] = library stock concentration (final well concentration not given) 2 mM
[4] = library stock concentration (final well concentration not given) 10 mM
[5] = library stock concentration (final well concentration not given) 46 uM
[6] = library stock concentration (final well concentration not given) 278 uM
[7] = library stock concentration (final well concentration not given) 1.67 mM

CC(Cc1cc2c(c(C(N)=O)c1)N(CCCO)CC2)NCCOc1ccccc1OCC(F)(F)F (centres undefined)
z-score [1]: -1.47 (inactive)
z-score [2]: -1.87 (inactive)
z-score [3]: -2.9 (inactive)
z-score [4]: -3.02 (inactive)
cell count [1]: 5980
cell count [2]: 5330
cell count [3]: 5440
cell count [4]: 5520

COc1ccc(Br)c(-c2nc3ccccc3c(=O)o2)c1
outcome (library stock 10 mM): inactive; censored for cell count
z-score [1]: -0.298 (inactive)
z-score [2]: -0.159 (inactive)
z-score [3]: -0.345 (inactive)
cell count [1]: 5250
cell count [2]: 5070
cell count [3]: 5030

O=c1[nH]oc2cc(Cl)ccc12
z-score [5]: -0.28 (inactive)
z-score [6]: 0.381 (inactive)
z-score [7]: -0.301 (inactive)
z-score [4]: 0.402 (inactive)
cell count [5]: 6680
cell count [6]: 6710
cell count [7]: 6630
cell count [4]: 6300

O=P(O)(O)OC1C(O)C(OP(=O)(O)O)C(O)C(OP(=O)(O)O)C1O (centres undefined)
z-score: -0.332 (inactive)
cell count: 5290

CC(C)CC(NC(=O)NC(CCC(=O)O)C(=O)O)C(=O)O (centres undefined)
z-score [5]: -0.295 (inactive)
z-score [6]: 0.0106 (inactive)
z-score [7]: 0.469 (inactive)
z-score [4]: 0.233 (inactive)
cell count [5]: 6480
cell count [6]: 6530
cell count [7]: 6460
cell count [4]: 6410

Cc1cc(C)c(/C=C2\C(=O)Nc3ccccc32)[nH]1
z-score: -0.647 (inactive)
cell count: 5700

COc1cc(=C2C=c3ccccc3=N2)[nH]c1=Cc1[nH]c(C)cc1C
z-score [1]: 0.065 (inactive)
z-score [2]: 2.07 (active)
z-score [3]: 3.14 (active)
z-score [4]: 1.08 (inactive)
cell count [1]: 5750
cell count [2]: 1640
cell count [3]: 1600
cell count [4]: 1560

CCCC(NC(C)C(=O)N1C(C(=O)O)C[C@H]2CCCC[C@@H]21)C(=O)OCC (some centres undefined)
z-score [1]: -0.394 (inactive)
z-score [2]: 0.104 (inactive)
z-score [3]: -0.276 (inactive)
z-score [4]: -0.453 (inactive)
cell count [1]: 5070
cell count [2]: 4880
cell count [3]: 5080
cell count [4]: 5340

CCCCCCCCC#CCC#CCC#CCCCC(=O)O
z-score: 0.153 (inactive)
cell count: 5310

CCCCC1C(=O)CC[C@H]2[C@@H]1CC(=O)[C@@H]2CCCCCCC(=O)O (some centres undefined)
z-score: -0.162 (inactive)
cell count: 5440

CC/C=C\C/C=C\C/C=C\CCCCCCCC(=O)OCC
z-score: -0.911 (inactive)
cell count: 5260

NC(=O)Nc1sc(-c2ccc(F)cc2)cc1C(N)=O
outcome (library stock 10 mM): inactive; censored for cell count
z-score [5]: -0.164 (inactive)
z-score [6]: 0.156 (inactive)
z-score [7]: 1.6 (inactive)
cell count [5]: 6530
cell count [6]: 6190
cell count [7]: 4790

NC(=O)Nc1cc(-c2cccc(F)c2)sc1C(=O)NC1CCCNC1 (centres undefined)
outcome (library stock 400 µM): inactive; censored for cell count
outcome (library stock 2 mM): inactive; censored for cell count
outcome (library stock 10 mM): inactive; censored for cell count
z-score [1]: 0.798 (inactive) and 2.01 (active)
z-score [2]: 2.61 (active)
cell count [1]: 3580 and 3980
cell count [2]: 1750

O=C(NC1CCN(CC(F)(F)F)CC1)c1ccc(-c2cccc(F)c2)nc1
z-score [5]: -0.25 (inactive)
z-score [6]: 0.0438 (inactive)
z-score [7]: -0.291 (inactive)
z-score [4]: -0.236 (inactive)
cell count [5]: 6960
cell count [6]: 6520
cell count [7]: 7210
cell count [4]: 7340

Cc1ccc(NC(=O)c2ccc(CN3CCN(C)CC3)cc2)cc1Nc1nccc(-c2cccnc2)n1
z-score [1]: -0.201 (inactive)
z-score [2]: -0.672 (inactive)
z-score [3]: -0.269 (inactive)
z-score [4]: -0.486 (inactive)
cell count [1]: 4460
cell count [2]: 4540
cell count [3]: 4320
cell count [4]: 4680

Cc1cn(-c2cc(NC(=O)c3ccc(C)c(Nc4nccc(-c5cccnc5)n4)c3)cc(C(F)(F)F)c2)cn1
z-score [1]: -0.15 (inactive)
z-score [2]: -0.0425 (inactive)
z-score [3]: 0.192 (inactive)
z-score [4]: 1.64 (inactive)
cell count [1]: 5660
cell count [2]: 5720
cell count [3]: 5660
cell count [4]: 3260

Cc1ccc(NC(=O)c2ccc(CN3CCC(N(C)C)C3)c(C(F)(F)F)c2)cc1Nc1nccc(-c2cncnc2)n1 (centres undefined)
z-score [1]: 0.0204 (inactive)
z-score [2]: 0.323 (inactive)
z-score [3]: 1.69 (inactive)
z-score [4]: 4.49 (active)
cell count [1]: 5990
cell count [2]: 5640
cell count [3]: 4410
cell count [4]: 2490

O=C(O)CCC/C=C\C[C@@H]1[C@@H](/C=C/[C@@H](O)C2CCCCC2)[C@H](O)C[C@@H]1O
z-score: -0.293 (inactive)
cell count: 5180

O=C1C[C@@H]2[C@@H](/C=C/[C@@H](O)COc3cccc(C(F)(F)F)c3)[C@H](O)C[C@@H]2O1
z-score: 0.782 (inactive)
cell count: 5240

COc1cc(N2CCC(N3CCN(C)CC3)CC2)ccc1Nc1ncc(Cl)c(Nc2ccccc2S(=O)(=O)C(C)C)n1
outcome (library stock 10 mM): inactive; censored for cell count
z-score [1]: 0.0842 (inactive)
z-score [2]: 0.241 (inactive)
z-score [3]: 1.15 (inactive)
cell count [1]: 4260
cell count [2]: 4220
cell count [3]: 3560

CNC(=O)c1ccccc1Nc1nc(Nc2ccc(N3CCOCC3)cc2OC)ncc1Cl
outcome (library stock 2 mM): inactive; censored for cell count
outcome (library stock 10 mM): inactive; censored for cell count
z-score [1]: -0.243 (inactive)
z-score [2]: -0.00453 (inactive)
cell count [1]: 6320
cell count [2]: 5260

COc1cc(N2CCOCC2)ccc1Nc1ncc(F)c(Nc2ccccc2NS(C)(=O)=O)n1
z-score [1]: -0.351 (inactive)
z-score [2]: -0.312 (inactive)
z-score [3]: 0.0927 (inactive)
z-score [4]: 3.16 (active)
cell count [1]: 5830
cell count [2]: 5470
cell count [3]: 5120
cell count [4]: 1690

CCC(O)/C=C/C=O (centres undefined)
z-score: 0.341 (inactive)
cell count: 4950

O=C1C(=Cc2cn(-c3ccccc3)nc2-c2ccc(OCc3ccc(Cl)cc3)cc2)SC(=S)N1CCS(=O)(=O)O
z-score [1]: 0.0314 (inactive)
z-score [2]: 0.372 (inactive)
z-score [3]: -0.323 (inactive)
z-score [4]: -0.219 (inactive)
cell count [1]: 5380
cell count [2]: 4640
cell count [3]: 5180
cell count [4]: 4960

c1ccc(Nc2nc3c(s2)CCCc2[nH]ncc2-3)nc1
z-score [5]: -0.0827 (inactive)
z-score [6]: -0.00166 (inactive)
z-score [7]: -0.105 (inactive)
z-score [4]: 0.335 (inactive)
cell count [5]: 6250
cell count [6]: 5830
cell count [7]: 6080
cell count [4]: 5550

NC(=O)C1CSSCCC(=O)NC(CCCCN=C(N)N)C(=O)NCC(=O)NC(CC(=O)O)C(=O)NC(Cc2c[nH]c3ccccc23)C(=O)N2CCCC2C(=O)N1 (centres undefined) ([Mpa][hArg]GDWPC-NH2; disulfide 1-7; configuration not given here)
z-score [5]: -0.201 (inactive)
z-score [6]: -0.18 (inactive)
z-score [7]: -0.38 (inactive)
z-score [4]: -0.0485 (inactive)
cell count [5]: 5770
cell count [6]: 5930
cell count [7]: 6620
cell count [4]: 5820

CC(C)C1C(=O)NC(CCCN=C(N)N)C(=O)NCC(=O)NC(CC(=O)O)C(=O)NC(Cc2ccccc2)C(=O)N1C (centres undefined)
z-score [1]: 0.68 (inactive)
z-score [2]: 0.227 (inactive)
z-score [3]: 0.518 (inactive)
z-score [4]: 5.23 (active)
cell count [1]: 5020
cell count [2]: 5060
cell count [3]: 4260
cell count [4]: 1780

CCCCC[C@H](O)/C=C/[C@@H]1[C@@H](C/C=C\CCCCOC)[C@@H](O)C[C@H]1O
z-score: -0.514 (inactive)
cell count: 5540

CCCCC[C@@H](O)[C@H]1C(=O)O[C@H](C)[C@@H](O)/C=C/C=C/C=C/C=C/C=C(\C)[C@@H](O)C[C@H](O)C[C@H](O)C[C@H](O)C[C@H](O)C[C@H](O)C[C@@H]1O
z-score: 0.375 (inactive)
cell count: 5780

Cc1cc(-c2ccccc2)nc2cc(C(=O)Nc3cccc(O)c3)nn12
z-score [1]: 0.0171 (inactive)
z-score [2]: 0.0308 (inactive)
z-score [3]: -0.473 (inactive)
z-score [4]: -0.672 (inactive)
cell count [1]: 5500
cell count [2]: 5070
cell count [3]: 5150
cell count [4]: 5110

Source: PubChem BioAssay AID1645838 (ICCB-Longwood Screening Facility, Harvard Medical School, 2021)
